Screens as filed in PubChem BioAssay.
MCF10A rereplic: DNA re-replication induction in MCF 10a cells; actives 2.9% (n = 350,000); Potency, µM (titrated, usually from 46.1 µM), usual class: activators; MCF 10A DNA re-replication, Hoechst nuclear intensity, 48 h; note: nearly all actives have a fitted effect of over 50% in size
RORg inh: blocks mouse ROR gamma transcriptional activity; actives 5.4% (n = 310,000); Potency, µM (doses to about 53.6 µM), most hits filed as inhibitors; P51450; AID 2551; Drosophila S2 Gal4-RORgamma UAS-luciferase reporter, 20 h; note: nearly all actives have a fitted effect of over 60% in size
Target sequence (P51450 whole entry, looked up, the tested form may be a part): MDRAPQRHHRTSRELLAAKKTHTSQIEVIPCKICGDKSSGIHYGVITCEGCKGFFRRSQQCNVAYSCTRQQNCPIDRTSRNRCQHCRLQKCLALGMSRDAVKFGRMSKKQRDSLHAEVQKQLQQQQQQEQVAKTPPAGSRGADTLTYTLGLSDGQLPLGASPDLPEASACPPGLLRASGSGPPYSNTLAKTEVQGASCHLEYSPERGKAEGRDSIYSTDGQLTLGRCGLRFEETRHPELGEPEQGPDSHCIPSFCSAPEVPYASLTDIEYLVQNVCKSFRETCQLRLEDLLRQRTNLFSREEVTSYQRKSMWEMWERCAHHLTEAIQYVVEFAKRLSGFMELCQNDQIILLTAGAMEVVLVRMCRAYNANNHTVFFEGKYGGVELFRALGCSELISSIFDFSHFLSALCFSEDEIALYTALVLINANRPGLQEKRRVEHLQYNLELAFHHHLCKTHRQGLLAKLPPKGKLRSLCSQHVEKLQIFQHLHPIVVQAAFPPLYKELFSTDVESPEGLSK
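In this cell-based reporter format, copper sulfate (700 uM final) drives Gal4–ROR gamma fusion expression from a metallothionein promoter in Drosophila Schneider cells; compounds preincubated 1 hr, reporter read after 20 hr at ambient temperature.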
SW480 rerep: DNA re-replication induction in SW480 cells | Potency, µM (highest dose often 46.1 µM), hits mostly activators | SW480 DNA re-replication, Hoechst DNA content imaging, 48 h | AID 624297 | actives 1.8% (n = 340,000); note: nearly all actives have a fitted effect of over 55% in size
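Treated cells incubate 48 hr (37 C, 5% CO2), are stained 40 min with Hoechst, and nuclear fluorescence is enumerated; a rise in nuclei with high DNA signal marks re-replication.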
Gal4-VP16 FLuc: counter-screen for ROR gamma inhibitors: Gal4-VP16 reporter; AID 2546; Drosophila S2 Gal4-VP16 UAS-luciferase, luminescence, 20 h; actives 3.5% (n = 310,000); Potency, µM (doses to about 53.6 µM), actives largely listed as inhibitors;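 note: Gal4-VP16 expression switched on by copper sulfate through the metallothionein promoter; nearly all actives have a fitted effect of over 50% in size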
KB-V1 cytotox: KB-V1 MDR subline cytotoxicity; KB-V1 MDR cells viability, CellTiter-Glo, 72 h; Potency, µM (top dose mostly 46.1 µM), hits mostly cytotoxic; actives 3.4% (n = 400,000); AID 1347076; note: nearly all actives have a fitted effect of over 60% in size
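Drug-selected KB-V1 cells, grown in DMEM lacking phenol red with 10% FBS, receive compound titrations; after three days at 37 degrees C, surviving cell ATP is quantified by CellTiter-Glo luminescence and responses normalized and curve-fitted.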
KB-3-1 cytotox: KB-3-1 parental cell cytotoxicity; KB-3-1 viability, CellTiter-Glo ATP luminescence, 72 h; Potency, µM (doses to about 46.1 µM), actives largely listed as cytotoxic; actives 1.4% (n = 400,000); note: nearly all actives have a fitted effect of over 60% in size
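Multi-concentration cytotoxicity screen in KB-3-1 cells grown in DMEM lacking phenol red with 10% FBS. After 72 h at 37 °C with compound, ATP-dependent luminescence was recorded.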
Hits are given with their value; – = inactive; ? = inconclusive; · = not tested or not shown; ! = not active in a repeat; [ ] = another dose, or the depositor's remark. Hits are enriched below; roughly 10% of the tested compounds scored in any of these assays. Calls come from the whole dose curve; as a rule, active = well fitted curve in the direction sought with a large enough effect; inconclusive = small, poorly fitted or top-dose-only effect, or another doubt; inactive = no such curve, though single readings can be large; an effect the other way counts as inactive or inconclusive.

SMILES	MCF10A rereplic	RORg inh	SW480 rerep	Gal4-VP16 FLuc	KB-V1 cytotox	KB-3-1 cytotox
CCCN(CCC)C(=O)[C@@H](CCC(=O)O)NC(=O)c1ccccc1	–	–	–	–	·	·
O=S(=O)(c1cccc(NC(=S)N2CCN(c3cccc(Cl)c3)CC2)c1)C(F)F	?	13µM	–	?	–	–
O=C(CCc1nc2ccccc2c(=O)[nH]1)NNC(=O)c1ccc(Cl)cc1	–	·	–	·	–	–
CCOc1ccc(NC(=O)Cn2c(=O)cc(C)c3c(C)nn(-c4cccc(Cl)c4C)c32)cc1	·	·	·	·	–	–
c1csc(-c2csc3ncnc(NCCCN4CCOCC4)c23)c1	–	–[0.365 µM]	–	·	3.3µM	?
CC(C)(C)c1cc(C(=O)NN)n(Cc2ccc(F)cc2)n1	–	11µM	?	–	–	?
COc1ccc(/C=C2/C(=O)OCc3cc(OC)c(OC)cc32)cc1	?	–	4.1µM	–	3.7µM	?
O=C(c1ccc(S(=O)(=O)c2cccc(Cl)c2)c([N+](=O)[O-])c1)N1CCN(Cc2ccccc2)CC1	21µM	?	?	25µM	?	?
CCn1ncc(C2=NOC(C(=O)NCc3ccc(Cl)cc3)C2)c1C (centres undefined)	?	–	3.7µM	–	4.6µM	2.3µM
CC1=NN(C(=O)COc2ccccc2)C(O)(c2cccnc2)C1 (centres undefined)	–	–	–	–	?	–
C[C@@H](NC(=O)[C@@H]1CCCN1C(=O)[C@@H]1CCCN1C(=O)c1cccc(Cl)c1)c1ccccc1	·	·	·	·	–	–
Cc1cc(N2C(=O)C(O)=C(C(=O)c3cc4ccccc4o3)C2c2ccc(OC(C)C)cc2)no1 (centres undefined)	?	–	–	?	–	?
CCn1cc(-c2cc(C(=O)O)c3ccccc3n2)c(C)n1	–	?	–	–	–	–
Cc1ncc(COCc2ccccc2)c(CO)c1OCc1ccccc1	–	·	–	·	18.4µM	–
CCOc1cc(NC(=S)NCc2ccco2)c(OCC)cc1NC(=O)C1CC1	–	11.2µM	–	?	?	–
CCn1c(=O)c(=O)[nH]c2cc(C(=O)NC3CC3)ccc21	–	–	–	–	–	–
CCOc1ccc2nc(NC(=O)Nc3ccccc3)sc2c1	–	–	–	?	–	–
COc1ccc(C(=O)Nc2ccc(NC(=O)c3cccs3)cn2)cc1	–	0.224µM	–	–	–	–
C=CCOc1ccc2ccccc2c1CNCCCN1CCOCC1	–	–	–	–	16µM	–
COc1ccccc1CCn1cnc(-c2ccc(OC)c(OC)c2)c1C(C)C	·	·	·	·	–	?
COc1ccc(-c2n[nH]c(=S)n2C2CCCCC2)cc1	–	3.2µM	–[9.22 µM]	7.1µM	–	–
OCC1O[C@H](OC2C(CO)O[C@@](O)(CO)C2O)C(O)C(O)C1O (some centres undefined)	–	–	–	–	·	·
Nc1c(C(O)(C(F)(F)F)C(F)(F)F)cc(C(O)(C(F)(F)F)C(F)(F)F)c2ccccc12	18µM	?	–	?	–	–
CCCn1c(SCN2C(=O)c3ccccc3C2=O)nc2cc(Cl)ccc2c1=O	–	10µM	–	?	?	–
CC(C)C[C@@H]1Cc2[nH]c(=S)[nH]c(=O)c2[C@H](CCc2ccccc2)O1	·	·	·	·	–	?
SMILES	MCF10A rereplic	RORg inh	SW480 rerep	Gal4-VP16 FLuc	KB-V1 cytotox	KB-3-1 cytotox
Cc1cc(/C=C2/C(=O)NN(c3ccccc3)C2=O)c(C)n1-c1cccc(O)c1	–	?	–	16µM	–	–
N=C(N)n1cccn1	–	–	–	–	·	·
Cc1ccc(-n2nc(C)c(NC(=O)CCl)c2C)cc1C	–	?	?	–	16µM	9.2µM
CC1(C)Cc2cccc(OCC(=O)OCC(=O)Nc3ccc(S(N)(=O)=O)cc3)c2O1	·	·	·	·	–	–
Oc1ccc(-c2csc(Nc3ccccn3)n2)c(O)c1	?	11µM	–	?	–	–
COc1cccc(CCc2ccccc2OCC(CN(C)C)OC(=O)CCC(=O)O)c1 (centres undefined)	–	–	29.9µM	–	–	–
O=C(Nc1ccc(Br)cc1)c1cc(-c2ccncc2)nc2ccccc12	?	·	16.4µM	·	–	?
COc1ccc(Br)cc1C(=O)Nc1ccccc1N1CCN(C(=O)c2ccccc2)CC1	–	–	–	–	?	–
